# PubChem BioAssay (NCI)
# About 83,000 compounds went through this panel and 20% of them were active in at least one assay; those are over-represented in the sample as a whole.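 Treatment: one concentration, 48 hours, 96-well format. Scoring: percent growth, with anything below 10 considered active.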 Values without a mark were called inactive. Calls of active or inactive are those of the source.
# Legend:
# Assay in all cases: NCI-60 one-dose screen, 48 h (100 = growth as untreated, 0 = no growth, -100 = all killed)
# Details in all cases: 10 µM unless noted
# [1] = system: DU-145 prostate
# [2] = system: K-562 leukemia
# [3] = system: MALME-3M melanoma
# [4] = system: MDA-MB-231 breast
# [5] = system: RXF 393 renal
# [6] = system: SF-268 CNS
# [7] = system: SF-295 CNS
# [8] = system: SF-539 CNS
# [9] = system: UACC-257 melanoma
# [10] = system: M14 melanoma
# [11] = system: HCT-15 colon
# [12] = system: HT29 colon
# [13] = system: SNB-75 CNS
# [14] = system: SNB-19 CNS
# [15] = system: PC-3 prostate
# [16] = system: SK-MEL-5 melanoma
# [17] = system: UACC-62 melanoma
# [18] = system: LOX IMVI melanoma
# [19] = system: SK-MEL-28 melanoma
# [20] = system: U251 CNS
Compound,growth [1],growth [2],growth [3],growth [4],growth [5],growth [6],growth [7],growth [8],growth [9],growth [10],growth [11],growth [12],growth [13],growth [14] [%],growth [15],growth [16],growth [17],growth [18],growth [19],growth [20]
CC(C)CCSc1nc(N)nc2nc[nH]c12,107%,81.7%,250%,106%,106%,108%,132%,87.4%,113%,91.6%,107%,114%,101%,93.3,93.7%,93.2%,82.3%,86.8%,121%,
NC(=S)Cc1ccccc1,104%,97.1%,92.7%,101%,116%,99.8%,91.9%,95.5%,103%,98.6%,97.3%,101%,88%,,102%,100%,93.9%,0.449% (active),105%,100%
C=C(C)[C@@H]1CC[C@]2(C(=O)N3CCN(C)CC3)CC[C@]3(C)[C@H](CC[C@@H]4[C@@]5(C)C/C(=C/c6ccncc6)[C@H](O)C(C)(C)[C@@H]5CC[C@]43C)[C@@H]12,-12.4% [100 µM] (active),-13.4% [100 µM] (active),-55.1% [100 µM] (active),-48.5% [100 µM] (active),-88.5% [100 µM] (active),4.1% [100 µM] (active),-53.6% [100 µM] (active),-72% [100 µM] (active),-31.2% [100 µM] (active),-13.6% [100 µM] (active),-28.6% [100 µM] (active),-65.8% [100 µM] (active),4.76% [100 µM] (active),,-20.2% [100 µM] (active),-82.4% [100 µM] (active),-56% [100 µM] (active),-77.3% [100 µM] (active),-54.3% [100 µM] (active),-70.5% [100 µM] (active)
Cn1cc(-c2noc(-c3cn(C)c4ncc(F)cc34)n2)c2ccccc21,79.2%,77%,66%,55.1%,73.1%,71.4%,49.6%,75.2%,101%,71.7%,58.2%,66.1%,1.91% (active),,71.7%,82.8%,80.1%,52.3%,94.1%,30.8%
CC(C)c1ccc(/C=N/N=C(N)N)cc1,98.9%,19.9%,88.4%,89.3%,89.4%,88.5%,67%,91.8%,77%,84.9%,89.6%,70.6%,76.9%,,48.4%,91.7%,95.8%,83.6%,85.9%,89.7%
CCOc1ccc(S(=O)(=O)Nc2ccc3c(c2)N(S(=O)(=O)CC)CCC3)cc1,89.6%,71.6%,100%,88.7%,86.2%,74.1%,59.2%,61.6%,85.4%,107%,89.9%,72.7%,64.8%,,73.1%,74.9%,64.8%,83.4%,103%,61.8%
Cc1cccc(C[C@H](NC(=O)Nc2ccc(C)cc2F)C(=O)N[C@@H]2C(=O)N3C[C@H](O)C[C@H]3C(=O)N3CCN(C)C[C@H]3C(=O)N[C@@H](C)C(=O)N3C[C@H](C)C[C@H]3C(=O)O[C@H]2C)c1,38.4%,23.1%,39.9%,18.7%,79.1%,31.6%,45%,50.7%,27.3%,79.9%,105%,33.8%,23.6%,,22.6%,66.3%,31.4%,38.5%,47.9%,26.5%
